Experimental data published in PubChem BioAssay.

Each compound was assayed on Human papillomavirus type 1a protein E7 (residues 44-93) (assay: small molecules binding HPV E7 44-93 – biochemical, small-molecule microarray, residues 44-93, 635 nm fluorescence, primary screen (AID 1108;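 further: E7 fragment applied at 1 µg/mL in TBST for 1 h at 4 C; score combines spot fluorescence with its signal to noise ratio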)). Conditions: fluorescence 635 nm, higher = more signal.

Compound	composite z-score
COC(=O)C(CC#Cc1ccc2c(c1)[C@]1(C(=O)N2)[C@H](c2ccc(O)cc2)N2[C@H](c3ccccc3)[C@H](c3ccccc3)OC(=O)[C@H]2[C@@H]1C(N)=O)C(=O)OC	-0.863
O=C1C2C=CC(C(O)c3ccc(Br)cc3)N(Nc3ccccc3)C2C(=O)N1c1ccccc1 (centres undefined)	0.699
O=C(O)[C@@]1(Cc2ccccc2)COC(c2ccc(OCCCO)cc2)=N1	0.0262
COC(=O)c1ccc(OC)c(/C=C\CC(CCc2ccccc2)OC(=O)c2ccncc2)c1 (centres undefined)	-0.0796
COC(=O)[C@@]1(Cc2ccc(OC)cc2)[C@H]2c3cc(C(=O)N4CCCC4)n(CCc4ccc(O)c(OC)c4)c3C[C@H]2CN1C(=O)c1ccccc1	0.333
C[N+](C)(C)CCCC[C@@H]1NC(=O)[C@H]2C[C@@H](C(=O)NCCCCCCN)[C@@H](c3cccc(OCCO)c3)N2C1=O	1.4
COC(=O)[C@]1(Cc2ccccc2N=[N+]=[N-])N=C(c2ccc(OCCCO)cc2)O[C@@H]1c1ccccc1	-0.296
CC(C)N1C(=O)c2ccccc2[C@](C)(C(=O)O)[C@@H]1c1ccc(CO)cc1	-0.113
COc1ccc(C(=O)Nc2ccc3c(c2)[C@]2(O[C@@H](CCO)[C@H]([Si](C)(C)c4ccc(OC)cc4)[C@H]2C)C(=O)N3Cc2ccccc2)cc1	0.958
